Screens as filed in PubChem.
In the library only some 21% were active in any assay of this set; here they are far more common.
DT40 TDP1 CPT: DT40-hTDP1 cell growth loss with CPT | chicken DT40 Tdp1-/-;hTDP1 cells + 20 nM CPT, ATP luminescence, 48 h | Potency, µM (highest dose often 46.2 µM), actives largely listed as inhibitors | 420,000 tested, 12% active | AID 686979; also: nearly all actives have a fitted effect of over 55% in size
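Chicken DT40 Tdp1-/- cells stably complemented with human TDP1 were seeded at 400 cells/well in medium containing 20 nM camptothecin, exposed to pin-transferred compounds, and grown at 37 °C for at least 48 hr. Viability was read as ATP luminescence.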
Gal4-VP16 FLuc: Gal4-VP16 reporter inhibition counter-screen | Drosophila S2 Gal4-VP16 UAS-luciferase, luminescence, 20 h | Potency, µM (top dose mostly 53.6 µM), hits mostly inhibitors | 310,000 tested, 3.5% active;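 also: Gal4-VP16 expression switched on by copper sulfate through the metallothionein promoter; nearly all actives have a fitted effect of over 50% in size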
TDP1 cell noCPT: qHTS for Inhibitors of human tyrosyl-DNA phosphodiesterase 1 (TDP1): qHTS in cells in absence of CPT; DT40 Tdp1-/- hTDP1 cells, no CPT, ATP luminescence, 48 h; 420,000 tested, 15% active; Potency, µM (series often up to 46.2 µM), hits mostly inhibitors; also: nearly all actives have a fitted effect of over 55% in size
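A cellular qHTS used chicken DT40 cells lacking endogenous Tdp1 but carrying stably transfected human TDP1. Compounds were applied without camptothecin, and cell growth kinetics were judged by ATP-dependent luminescence after ≥48 hr.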
ELG1 DNA repair: ELG1-dependent DNA repair inhibition | AID 504467 | HEK293T ELG1-luciferase reporter, luminescence, 16 h; DNA damage induced by 5-fluorouridine | Potency, µM (titrated, usually from 46.1 µM), usual class: inhibitors | 330,000 tested, 2.3% active; also: nearly all actives have a fitted effect of over 55% in size
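5-Fluorouridine DNA damage + compound/DMSO, 2,000 cells/well, 16 h, 37 °C/5% CO2. ONE-Glo, 30 min RT, luminescence. Readout = decrease in reporter signal.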
IL-1B inflam inh: blocks inflammasome-driven IL-1 beta release; THP-1 LPS/ATP IL-1B secretion, AlphaLISA, 16 h; hits give low values; activity change, % at 57.5 µM; 360,000 tested, 4.7% active; in the data active = activity change below about -50%; inconclusive = mostly about -30% to -49%
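THP-1 cells pretreated 1 hr with compounds (up to 57.5 uM final), then stimulated with LPS (250 ng/mL final) plus ATP (1.25 mM final); secreted IL-1B measured by AlphaLISA after 16 hr, decreased signal indicating inhibition.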
RORgamma inh: blocks mouse ROR gamma transcriptional activity; P51450; Drosophila S2 Gal4-RORgamma UAS-luciferase reporter, 20 h; Potency, µM (top dose mostly 53.6 µM), usual class: inhibitors; 310,000 tested, 5.4% active; AID 2551; also: nearly all actives have a fitted effect of over 60% in size
Target sequence (P51450 whole entry, looked up, the tested form may be a part): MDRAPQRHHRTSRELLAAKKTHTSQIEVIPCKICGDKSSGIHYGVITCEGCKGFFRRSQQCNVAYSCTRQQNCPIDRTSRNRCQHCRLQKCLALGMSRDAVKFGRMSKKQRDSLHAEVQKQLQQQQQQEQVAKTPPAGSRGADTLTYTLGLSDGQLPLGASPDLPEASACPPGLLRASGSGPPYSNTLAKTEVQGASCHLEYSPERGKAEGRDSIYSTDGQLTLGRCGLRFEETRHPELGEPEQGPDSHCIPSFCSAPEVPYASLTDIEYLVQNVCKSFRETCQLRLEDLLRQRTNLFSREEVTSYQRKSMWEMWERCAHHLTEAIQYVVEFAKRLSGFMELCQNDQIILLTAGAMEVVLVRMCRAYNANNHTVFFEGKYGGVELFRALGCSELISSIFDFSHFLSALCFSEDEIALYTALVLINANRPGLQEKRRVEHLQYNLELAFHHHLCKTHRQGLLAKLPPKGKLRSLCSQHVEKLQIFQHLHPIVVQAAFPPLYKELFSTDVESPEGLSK
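ROR gamma transcriptional activity was tracked as Gal4-UAS luciferase output in stably transfected Drosophila Schneider cells, with compound added 1 hr before 700 uM copper sulfate induction and a 20 hr ambient-temperature incubation.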
Hits are given with their value. Unless noted, calls follow the shape of the dose curve; as a rule, active = well fitted curve in the direction sought with a large enough effect; inconclusive = small, poorly fitted or top-dose-only effect, or another doubt; inactive = no such curve, though single readings can be large; an effect the other way counts as inactive or inconclusive.

O=C(O)/C=C/C(=O)Nc1ccc(Oc2ccccc2)cc1 was read as DT40 TDP1 CPT inactive, Gal4-VP16 FLuc inactive, TDP1 cell noCPT inactive, ELG1 DNA repair inactive and RORgamma inh inactive.
O=C(COc1ccc2c3c(c(=O)oc2c1)CCCC3)N1CCN(c2ccc(F)cc2)CC1 was read as DT40 TDP1 CPT 23µM, Gal4-VP16 FLuc inactive, TDP1 cell noCPT inconclusive, ELG1 DNA repair inactive, IL-1B inflam inh inactive and RORgamma inh inactive.
For CNC(=S)N/N=C/c1c(C)c(C(=O)c2ccc(F)cc2)n2ccccc12 the results were DT40 TDP1 CPT inconclusive, Gal4-VP16 FLuc 7.9µM, TDP1 cell noCPT inconclusive, ELG1 DNA repair inactive, IL-1B inflam inh inactive and RORgamma inh 5µM.
Screening Clc1ccc(/C=C/c2ncc3ccccn23)cc1 returned DT40 TDP1 CPT inactive, Gal4-VP16 FLuc inactive, TDP1 cell noCPT inactive, ELG1 DNA repair inconclusive, IL-1B inflam inh inconclusive and RORgamma inh inactive.
`CC(=NCCCn1ccnc1)c1c(-c2ccccc2)[nH]n(-c2nc3ccccc3s2)c1=O` gave DT40 TDP1 CPT inconclusive, Gal4-VP16 FLuc inactive, TDP1 cell noCPT inconclusive, ELG1 DNA repair inconclusive, IL-1B inflam inh inactive and RORgamma inh inactive.
For CN(c1ccccc1)S(=O)(=O)c1cccc(NC(=O)Cc2n[nH]c(=O)c3ccccc23)c1 the results were DT40 TDP1 CPT 13µM, TDP1 cell noCPT 12µM, ELG1 DNA repair inconclusive and IL-1B inflam inh inactive.
For Cc1ccccc1Cn1c(=O)n(CCCC(=O)NCc2ccco2)c(=O)c2ccccc21 the results were DT40 TDP1 CPT inconclusive, Gal4-VP16 FLuc inactive, TDP1 cell noCPT inconclusive, ELG1 DNA repair inconclusive, IL-1B inflam inh inactive and RORgamma inh inactive.
For CCSc1ccc(C(=O)Nc2ccc(Br)cn2)cc1[N+](=O)[O-] the results were DT40 TDP1 CPT inactive, Gal4-VP16 FLuc inactive, TDP1 cell noCPT inconclusive, ELG1 DNA repair inconclusive, IL-1B inflam inh inactive and RORgamma inh inactive.
`CCNC(=O)C1(C)CCN(C(=O)c2c(-c3ccccc3)noc2C)C1` (stereo not given) gave DT40 TDP1 CPT inactive, TDP1 cell noCPT inactive and IL-1B inflam inh inactive.
For O=C(CSc1nn(-c2ccccc2)c(=S)s1)Nn1cnnc1 the results were DT40 TDP1 CPT inactive, Gal4-VP16 FLuc inactive, TDP1 cell noCPT inactive, ELG1 DNA repair inactive, IL-1B inflam inh inactive and RORgamma inh inactive.
For Oc1[nH]c2ccccc2c1N=Nc1nc(Nc2ccccc2)nc(N2CCOCC2)n1 the results were DT40 TDP1 CPT inactive, Gal4-VP16 FLuc inactive, TDP1 cell noCPT 1.8µM, ELG1 DNA repair 3.7µM, IL-1B inflam inh inconclusive and RORgamma inh inactive.
`COc1cccc(C(=O)Nc2cccc(NC(=O)c3ccccc3Cl)c2)c1` gave DT40 TDP1 CPT inconclusive, Gal4-VP16 FLuc inactive, TDP1 cell noCPT inconclusive, ELG1 DNA repair inactive, IL-1B inflam inh inconclusive and RORgamma inh inconclusive.
Screening COc1ccc(/C=C/C(=O)OCC(=O)c2ccc3c(c2)NC(=O)CO3)c(OC)c1 returned DT40 TDP1 CPT inactive, Gal4-VP16 FLuc inactive, TDP1 cell noCPT inactive, ELG1 DNA repair inconclusive, IL-1B inflam inh -52 and RORgamma inh inactive.
`O=C(CCNC(=O)c1ccc([N+](=O)[O-])cc1)Nc1ccc(S(=O)(=O)N2CCOCC2)cc1` gave DT40 TDP1 CPT inactive, TDP1 cell noCPT inactive, ELG1 DNA repair inconclusive and IL-1B inflam inh inactive.
`CCCn1nnc(NC(=O)C(C)C)n1` gave DT40 TDP1 CPT inactive, Gal4-VP16 FLuc inactive, TDP1 cell noCPT inactive, ELG1 DNA repair inactive, IL-1B inflam inh inactive and RORgamma inh inactive.
`O=C(NCCC1=CCCCC1)Nc1ccc2nsnc2c1` gave DT40 TDP1 CPT inconclusive, Gal4-VP16 FLuc inactive, TDP1 cell noCPT 10µM, ELG1 DNA repair inactive, IL-1B inflam inh -94 and RORgamma inh inactive.
`Cc1ccc(C)c(/C=C2\N=C(c3ccccc3F)OC2=O)c1` gave DT40 TDP1 CPT inconclusive, Gal4-VP16 FLuc inactive, TDP1 cell noCPT inconclusive, ELG1 DNA repair inactive, IL-1B inflam inh inactive and RORgamma inh inactive.
Cc1ccc(/C=C/C(=O)OCC(=O)c2ccc3c(c2)NC(=O)CO3)o1 was read as DT40 TDP1 CPT inactive, TDP1 cell noCPT inactive, ELG1 DNA repair 12µM and IL-1B inflam inh inactive.
For Fc1ccc(N2CCN(c3nc(CN4CCOCC4)nc4scc(-c5ccccc5)c34)CC2)cc1 the results were DT40 TDP1 CPT 23.1µM, Gal4-VP16 FLuc inactive, TDP1 cell noCPT 14.6µM, ELG1 DNA repair inconclusive, IL-1B inflam inh inactive and RORgamma inh 10µM.
`CC(C)(C)c1csc(N/N=C/c2ccc(O)cc2)n1` gave DT40 TDP1 CPT inconclusive, Gal4-VP16 FLuc 1µM, TDP1 cell noCPT inconclusive, ELG1 DNA repair inconclusive, IL-1B inflam inh inconclusive and RORgamma inh 0.562µM.
For CCOC(=O)[C@]12CCCC=C1N(Cc1ccc3c(c1)OCO3)C(=O)[C@H](CC(=O)NCCCCc1ccccc1)C2 the results were DT40 TDP1 CPT inconclusive, TDP1 cell noCPT 21µM and IL-1B inflam inh -63.
For COc1ccc(-c2noc(-c3ccccc3F)n2)cc1 the results were DT40 TDP1 CPT inactive, Gal4-VP16 FLuc inconclusive, TDP1 cell noCPT inactive, ELG1 DNA repair inconclusive, IL-1B inflam inh inactive and RORgamma inh inconclusive.
For Cc1cc(=O)[nH]c(Nc2ccccc2C)n1 the results were DT40 TDP1 CPT inactive, Gal4-VP16 FLuc inactive, TDP1 cell noCPT inactive, ELG1 DNA repair inactive, IL-1B inflam inh inactive and RORgamma inh inactive.
CSc1nc2ccccc2n1CC(=O)Nc1cc(C(F)(F)F)ccc1N1CCOCC1 was read as DT40 TDP1 CPT 20.6µM, Gal4-VP16 FLuc inactive, TDP1 cell noCPT 16.4µM, ELG1 DNA repair inactive, IL-1B inflam inh inactive and RORgamma inh inactive.
CN(C)c1ccc(/C=N\Nc2nc(-c3ccccc3)cc(=O)[nH]2)cc1 was read as DT40 TDP1 CPT inactive, Gal4-VP16 FLuc inactive, TDP1 cell noCPT inactive, ELG1 DNA repair inactive, IL-1B inflam inh inactive and RORgamma inh inactive.
Cc1cc(C)c2[nH]c(=O)c(CN(Cc3cccs3)C(=S)NCc3ccco3)cc2c1 was read as DT40 TDP1 CPT 13µM, Gal4-VP16 FLuc inactive, TDP1 cell noCPT 10µM, ELG1 DNA repair 21µM, IL-1B inflam inh inactive and RORgamma inh inactive.
Screening Cc1nc(N2CCN(C)CC2)c2nnn(Cc3ccccc3)c2n1 returned DT40 TDP1 CPT inactive and TDP1 cell noCPT inconclusive.
Screening O=C(Nc1ccccc1N1CCN(C(=O)c2ccc(Cl)cc2)CC1)c1cc2ccccc2o1 returned DT40 TDP1 CPT 25.9µM, Gal4-VP16 FLuc inactive, TDP1 cell noCPT inconclusive, ELG1 DNA repair inconclusive, IL-1B inflam inh inactive and RORgamma inh inactive.
For CCNC(=O)c1cc2c(c(-c3cccc(-c4cncnc4)c3)n1)[C@@H](CCO)N(C(C)=O)C2 the results were DT40 TDP1 CPT inactive, TDP1 cell noCPT inactive and IL-1B inflam inh inactive.
